In the assay the target is Alpha-galactosidase A (Homo sapiens) (UniProt P06280). Nature of the assay: Confirmation of Inhibitors of Human alpha-Galactosidase Using Spleen Homogenate. Conditions: alpha-galactosidase enzyme activity; series mostly up to 56.2 µM. In short, it runs like this: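 AC50 values come from Hill-equation fits of normalised 4-methylumbelliferone fluorescence (365/440 nm, read after NaOH/glycine stop). Enzyme source: spleen homogenate; substrate 1 mM final; pH 5.0 citrate buffer; 40 min at 37C; compound titration 0.5 nM–58 uM.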

Here are results for 37 compounds from PubChem BioAssay AID2108 (National Center for Advancing Translational Sciences (NCATS), 2009).

Results filed as inconclusive are left out. The source made the active and inactive calls. The call rests on the fitted dose curve; in most records, active means well fitted curve in the direction sought with a large enough effect; inconclusive means small, poorly fitted or top-dose-only effect, or effect the other way, or another doubt; inactive means no such curve, though single readings can be large or run the other way.

Alpha-galactosidase A (Homo sapiens), sequence (P06280 32-429 limits assumed): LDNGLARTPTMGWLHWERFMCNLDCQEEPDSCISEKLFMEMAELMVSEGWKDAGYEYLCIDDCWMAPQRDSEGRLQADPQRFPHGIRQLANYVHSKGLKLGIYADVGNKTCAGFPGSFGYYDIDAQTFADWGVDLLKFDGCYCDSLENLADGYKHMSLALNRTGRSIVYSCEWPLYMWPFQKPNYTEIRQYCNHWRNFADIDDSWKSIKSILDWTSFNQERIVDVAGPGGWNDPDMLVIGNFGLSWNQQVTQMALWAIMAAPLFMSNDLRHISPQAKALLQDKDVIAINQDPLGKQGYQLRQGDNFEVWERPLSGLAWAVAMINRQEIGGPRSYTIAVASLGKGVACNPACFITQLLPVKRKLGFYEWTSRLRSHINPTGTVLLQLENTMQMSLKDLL

With `CCOC(=O)Cc1csc(NC(=O)NC2(C(F)(F)F)Oc3cc(Cl)c(Cl)cc3O2)n1`, the outcome was inactive.
The result for `CC(=O)N1CCN(c2ccc(NCc3ccccc3)cc2)CC1` reads “inactive”; that for `CCC(C)Nc1nc(-c2cccc(OC)c2O)nc2ccccc12` (configuration not stated), “inactive”.
The result for `CN(C)CC/C=C1/c2ccccc2Sc2c(O)cc(Cl)cc21` reads “inactive”.
With `COc1ccc(Cc2nnc(NC(=O)CSc3ccc(Cl)cc3)s2)cc1`, the outcome was inactive.
As for `CCOC(=O)c1ccc(NC(=O)c2ccccc2)cc1`, the compound was called inactive.
As to `O=C(O)c1cc(NCc2ccc3c(c2)OCO3)ccc1N1CCOCC1`, the outcome was inactive.
On to `CC(C)NCC(O)COc1cccc2[nH]ccc12` (configuration not stated), for which the outcome was inactive.
The result for `CCN1CCc2nc(NC(=O)CC(c3ccccc3)c3ccccc3)sc2C1` reads “inactive”.
For `CCc1ccc(N=CC23c4ccccc4C(c4ccccc42)C2C(=O)N(c4ccc(OC)cc4)C(=O)C23)cc1` (configuration not stated), the result was inactive.
For the compound `COc1cc(-c2cc(N3C(=O)Nc4ccccc4N3O)n[nH]2)cc(OC)c1OC`, the call was inactive.
As for `CCNc1sc(C(=O)c2cccs2)c(N)c1-c1nc2ccccc2s1`, the compound was classed as inactive.
As for `COc1cccc2cc(-c3nc(-c4ccccc4)c(C)s3)c(=O)oc12`, the outcome was inactive.
As for `N#Cc1c(Cl)cccc1N1CCC(C(N)=O)CC1`, the compound was classed as inactive.
The result for `Cc1cnc(C(=O)Nc2cc(S(=O)(=O)N3CCOCC3)ccc2N2CCN(C)CC2)cn1` reads “inactive”; that for `CC(=O)N1CCN(c2ccc(NCc3ccc(C(C)C)cc3)cc2)CC1`, “inactive”; that for `COc1cc(C2c3cc4c(cc3C(OC3OC5COC(C)O[C@@H]5C(O)C3O)C3COC(=O)C23)OCO4)cc(OC)c1O` (some centres not stated), “inactive”.
For `O=C(c1cccc2ccccc12)N1CCN(S(=O)(=O)c2ccccc2)CC1`, the compound was classed as inactive.
`CC1CCc2c(nc3ncnn3c2N2CCN(c3ccccc3F)CC2)C1` (configuration not stated): the compound was called inactive.
The result for `Cc1sc(-c2cc3ccccc3oc2=O)nc1-c1ccc(Cl)cc1` reads “inactive”.
The result for `COc1ccc(/C=C(/NC(=O)c2ccccc2)C(=O)NC(Cc2c[nH]c3ccccc23)C(=O)O)cc1` (configuration not stated) reads “inactive”.
For `COC(=O)c1ccccc1S(=O)(=O)N1CCOCC1`, the compound was called inactive.
On to `O=S(=O)(c1ccc2c(c1)C(=NNc1ccccc1)c1cc(S(=O)(=O)N3CCOCC3)ccc1-2)N1CCOCC1`, for which the compound was called inactive.
The result for `CCOC(=O)c1c(-c2ccc(-c3ccccc3)cc2)csc1NC(=O)CCN1CCOCC1` reads “inactive”; that for `CC(C)(C)OC(=O)NCCCC[C@H](NC(=O)c1[nH]cnc1C(=O)Nc1ccc(CNC(=O)OC(C)(C)C)cc1)C(=O)OC(C)(C)C`, “inactive”.
Regarding `CCN(CC)S(=O)(=O)c1ccc2c(c1)-c1cc(S(=O)(=O)N(CC)CC)ccc1C2=NNC(N)=S`, the compound was called inactive.
The result for `N#Cc1cccc(S(=O)(=O)N2CCOCC2)c1` reads “inactive”.
The result for `O=C(c1ccccc1)N1CCN(S(=O)(=O)c2ccccc2)CC1` reads “inactive”; that for `CCCC1(C)Nc2ccccc2-c2nc3ccccc3n21` (configuration not stated), “inactive”; that for `O=C(Cn1c(=O)[nH]n(-c2ccccc2)c1=O)N1CCCc2ccccc21`, “inactive”.
`OCC(CO)NC1C[C@](O)(CO)[C@@H](O)[C@H](O)[C@H]1O` (some centres not stated): the result was inactive.
For `CC(=O)c1cccc(S(=O)(=O)N2CCOCC2)c1`, the outcome was inactive.
Consider `CC1CCc2nc(-c3cc4ccc(O)cc4oc3=O)sc2C1` (configuration not stated), for which the compound was called inactive.
The result for `CNc1ncnc2c1ncn2[C@H]1C[C@H](OP(=O)(O)O)[C@@H](COP(=O)(O)O)O1` reads “inactive”; that for `CCOC(=O)N1CCN(c2cc(N(C)CCO)c([N+](=O)[O-])c3nonc23)CC1`, “inactive”; that for `CSc1ccccc1NC(=O)CN(C)CC(=O)NCc1ccccc1`, “inactive”.
The result for `CCOC(=O)C(CC)Sc1ncnc2c1c(-c1ccccc1)cn2-c1ccc(OC)cc1` (configuration not stated) reads “inactive”.
